# In all, about 360,000 compounds went through this assay and about 660 (0.18%) were called active. About 2% were inconclusive and are not listed. The call rests on the fitted dose curve; in most records, active means well fitted inhibition curve with a large enough effect; inconclusive means small, poorly fitted or top-dose-only effect; inactive means no such curve, though single readings can be large or run the other way. What follows is part of a selection rich in actives, with near analogues and random picks from the rest. Where a call stands in place of a potency, no number is given.
# Molecular target: Rap guanine nucleotide exchange factor 4 (Homo sapiens) (UniProt Q8WZA2)
# Sequence (Q8WZA2 whole entry, looked up): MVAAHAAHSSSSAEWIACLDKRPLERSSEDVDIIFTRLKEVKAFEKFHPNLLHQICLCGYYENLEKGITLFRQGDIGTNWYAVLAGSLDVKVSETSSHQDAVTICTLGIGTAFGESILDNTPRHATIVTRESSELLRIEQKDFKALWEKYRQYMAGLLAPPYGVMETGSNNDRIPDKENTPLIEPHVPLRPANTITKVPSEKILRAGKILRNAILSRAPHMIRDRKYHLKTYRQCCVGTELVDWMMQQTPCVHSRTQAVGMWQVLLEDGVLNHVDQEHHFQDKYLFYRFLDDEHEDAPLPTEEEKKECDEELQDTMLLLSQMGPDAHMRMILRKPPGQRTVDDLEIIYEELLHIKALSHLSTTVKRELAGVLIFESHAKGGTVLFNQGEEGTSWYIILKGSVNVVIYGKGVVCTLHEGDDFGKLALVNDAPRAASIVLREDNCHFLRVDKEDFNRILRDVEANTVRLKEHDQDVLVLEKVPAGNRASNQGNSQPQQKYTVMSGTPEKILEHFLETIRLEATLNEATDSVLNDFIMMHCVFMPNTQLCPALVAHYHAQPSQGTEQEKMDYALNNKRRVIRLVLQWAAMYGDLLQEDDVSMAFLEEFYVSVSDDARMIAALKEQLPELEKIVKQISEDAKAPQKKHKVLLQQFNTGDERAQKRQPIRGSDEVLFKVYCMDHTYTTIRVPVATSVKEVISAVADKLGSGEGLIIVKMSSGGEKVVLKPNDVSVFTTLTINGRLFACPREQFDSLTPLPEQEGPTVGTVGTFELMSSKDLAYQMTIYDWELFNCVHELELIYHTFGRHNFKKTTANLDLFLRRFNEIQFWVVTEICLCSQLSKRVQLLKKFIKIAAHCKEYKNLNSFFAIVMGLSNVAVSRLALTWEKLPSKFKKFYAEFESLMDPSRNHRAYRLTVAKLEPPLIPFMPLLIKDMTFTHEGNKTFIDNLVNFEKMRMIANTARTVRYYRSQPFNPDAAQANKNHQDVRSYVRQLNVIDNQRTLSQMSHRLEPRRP
# Experiment: qHTS for Antagonist of cAMP-regulated guanine nucleotide exchange factor 2 (EPAC2): primary screen; further: nearly all actives have a fitted effect of over 45% in size
# Details: EPAC2 GEF exchange of Rap1B-BODIPY-GDP, fluorescence; series mostly up to 114 µM
# Excerpt: In multi-cellular eukaryotic organisms, the effects of cAMP are transduced by two ubiquitously-expressed intracellular cAMP receptors, the classic protein kinase A/cAMP-dependent protein kinase (PKA/cAPK) and the more recently discovered exchange protein directly activated by cAMP/cAMP-regulated guanine nucleotide exchange factor (EPAC/cAMP-GEF). Both PKA and EPAC are ubiquitously expressed in all tissues, and an increase in intracellular cAMP levels will lead to the activation of both PKA and EPAC. Therefore, careful dissections of the individual role and relative contribution of EPAC and PKA within the overall cAMP signaling in various model systems are critical for further elucidating the mechanism of cAMP signaling. To date no EPAC-specific antagonists and agonist, as well as isoform-specific agonists have been reported, and developing EPAC-specific pharmacological probes to determine the physiological functions that EPAC play in the overall cAMP-mediated signaling remains a major challenge within the research field. Furthermore, identified regulators of EPAC may lead to new mechanism-based therapeutic strategies specifically targeting the EPAC / cAMP-signaling components as EPAC has been implicated to play important roles in major human pathological conditions such as diabetes, heart disease, and cancer.
# This qHTS will be used to screen the Molecular Libraries Small Molecule Repository (MLSMR) as a concentration-titration series using the NCGC unique quantitative screening (qHTS) platform to find inhibitors for EPAC2. In addition, this assay will also be used as a counterscreen for the EPAC1 qHTS. This fluorescent based assay is developed and validated for EPAC2 that measures exchange using EPAC effector Rap1 complex with BODIPY-GDP, a GDP analog with a tethered fluorophores. Inhibitors are identified by monitoring the change in fluorescence signal as the exchanged free BODIPY-GDP has a reduced fluorescence compared to Rap1-bound BODIPY-GDP. Decrease in signal (inhibition) is the desired outcome for the EPAC2 antagonist while no activity in this assay is desired for the EPAC1 antagonist counterscreen.
# NIH Chemical Genomics Center [NCGC]
# NIH Molecular Libraries Probe Centers Network [MLPCN]
# Assay Submitter (PI): Xiaodong Cheng, The University of Texas, Medical Branch
# Briefly, three uL of reagents (100 nM EPAC2, 250 nM RAP1B-BODIPY-GDP, 50 uM GDP) were dispensed into a 1536-well Greiner black solid-bottom medium binding assay plate. Controls and test compounds (23 nL) were transferred to the plate via a Kalypsys pin tool equipped with a 1536-pin array. The plates were centrifuged at 1,000 rpm for 15 seconds followed by 5 minute incubation at room temperature. The assay plates were read at 5 minute intervals for 30 minutes in the ViewLux plate reader using 480nm excitation and 540nm emission filters. The results were normalized to the agonist positive control ATA and DMSO.
# Potency means the concentration at half of the fitted maximal effect.
row,SMILES,Potency
1,CC1=CC(=Cc2sc3ccccc3[n+]2C)C=C(C)O1,inactive
2,CCOP(=O)(OCC)C(NC(=O)c1ccc(C)cc1)C(Cl)(Cl)Cl (stereo not given),inactive
3,Oc1cc2c(cc1CN1CCN(c3ccccc3)CC1)OCO2,inactive
4,CCOC(=O)[C@]12Cc3ccccc3[C@H]1N(C1CCCCC1)C(=O)c1cc(OC)ccc12,3.16 µM (active)
5,ClC(Cl)(Cl)c1ccccc1,inactive
6,COC(=O)C(c1ccccc1)N1CCCCCC1 (stereo not given),inactive
7,O=C(NC(c1ccc(Cl)cc1)P(=O)(Oc1ccccc1)Oc1ccccc1)OCc1ccccc1 (stereo not given),inactive
8,CC(=O)N(C1=NCCCS1)c1ccccc1F,inactive
9,Cc1ccc(-n2c(O)c(C=NCC3CCCO3)c(=O)[nH]c2=O)c(C)c1 (stereo not given),inactive
10,C[C@]12CC[C@H](O)C[C@H]1CC[C@@H]1C2CC[C@]2(C)[C@@H](C3=CC(=O)OC3)[C@@H](O)C[C@]12O (stereo not given in full),inactive
11,O=C(OCCN1CCOCC1)C1(c2ccccc2)CCCC1,inactive
12,COC(=O)C1=C(c2cc3ccccc3s2)C[C@@H]2CC[C@H]1N2C(=O)NCc1cccc2ccccc12,inactive
13,CCOP(=O)(OCC)C(NC(=O)c1ccc(OC)cc1)C(Cl)(Cl)Cl (stereo not given),inactive
14,COC(=O)N1C(c2ccccc2)C1c1ccccc1 (stereo not given),31.6 µM (active)
15,O=C(CN1CCCCC1)Nc1ccc(Br)cc1C(=O)c1ccccc1Cl,inactive
16,CCOP(=O)(OCC)C(Cc1ccccc1)N=C(c1ccccc1)c1ccccc1 (stereo not given),35.5 µM (active)
17,CN(c1ccccc1)c1ccc([N+](=O)[O-])c2nonc12,inactive
18,CC(c1ccccc1)(c1ccccc1)c1ccncc1,35.5 µM (active)
19,CCCC[N+]1(C)C2CC(OC(=O)C(CO)c3ccccc3)CC1C1OC12 (stereo not given),inactive
20,Cn1c(O)c(C(=Nc2ccc(F)cc2)c2ccccc2)c(=O)n(C)c1=O,inactive
